{"source": "the OligoGym collection"}
{"target": "QSOX1", "experiment": "pooled miR-30 sensor sort-seq; sequence = guide strand", "conditions": "shRNA"}
{"sequence": "TTGAAGTCTCTGCAGACTGCAC", "sensor-assay potency score (higher = more potent)": -0.833}
{"sequence": "TATTTCTCGCAAAGAATCCATC", "sensor-assay potency score (higher = more potent)": -1.27}
{"sequence": "TAAGCGGTATAGAAGGACCTGG", "sensor-assay potency score (higher = more potent)": -0.156}
{"sequence": "TTCCGGAACAGCAGGTAGCAAG", "sensor-assay potency score (higher = more potent)": -1.46}
{"sequence": "TACATTTTGCCGAGCTGCCTGC", "sensor-assay potency score (higher = more potent)": -0.913}
{"sequence": "TAGCGCAGTCTCGGCAGCCGAA", "sensor-assay potency score (higher = more potent)": -1.38}
{"sequence": "TTATTTCTCGCAAAGAATCCAT", "sensor-assay potency score (higher = more potent)": -0.0879}
{"sequence": "TTGTGGCTAGACCAGAGCCAGA", "sensor-assay potency score (higher = more potent)": -1.92}
{"sequence": "TTGAAGAACCTCACAGTCGGGA", "sensor-assay potency score (higher = more potent)": 0.0825}
{"sequence": "TTTGTGCTGGGACAGGTCCAGA", "sensor-assay potency score (higher = more potent)": -1.47}
{"sequence": "TACTCTTCGTTATTTCTCGCAA", "sensor-assay potency score (higher = more potent)": -0.156}
{"target": "RAB11A", "experiment": "pooled miR-30 sensor sort-seq; sequence = guide strand", "conditions": "shRNA"}
{"sequence": "TACATTTGTAGAGTCTAGGGCC", "sensor-assay potency score (higher = more potent)": 0.146}
{"sequence": "TATATTTAAATCTCAGACCTGG", "sensor-assay potency score (higher = more potent)": 0.396}
{"sequence": "TTGTCTGAAAAGCAGCTTCTAC", "sensor-assay potency score (higher = more potent)": -1.05}
{"sequence": "TATAGCTCGATATCGCTCTTGC", "sensor-assay potency score (higher = more potent)": 0.186}
{"sequence": "TTCATCTGTAGGAACTGCCCTG", "sensor-assay potency score (higher = more potent)": 0.239}
{"sequence": "ATGAATAGGAACCACATTGTTG", "sensor-assay potency score (higher = more potent)": -1.36}
{"sequence": "TTGCTTCTGAGAAACAATGCGG", "sensor-assay potency score (higher = more potent)": -0.544}
{"sequence": "TATTGTTTTTCCATCAACCTGG", "sensor-assay potency score (higher = more potent)": 0.22}
{"sequence": "TTATAGCTCGATATCGCTCTTG", "sensor-assay potency score (higher = more potent)": -0.642}
